Screening data (PubChem)
Only some compounds are listed: those with a hit (about 6.8% of all), similar ones and a draw of the others.
C diff growth = C. difficile growth inhibition; Clostridium difficile clinical isolate growth, OD600, 24 h; active compounds read low; growth activity, negative = inhibition, % at 16 µg/mL (by protocol); 0.25% of 86,000 active;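 active = mean growth activity at or below -80% and every replicate also at or below -80%; inconclusive = mean at or below -80% but some replicate above -80%; inactive = mean growth activity above -80%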;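 note: 0% = DMSO wells and -100% = levofloxacin 16 µg/mL wells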
Pf Dd2 inh = P. falciparum Dd2 growth inhibition; AID 1159554; 2.3% of 94,000 active; activity change, % at 10 µM; SYBR Green, 72 h; active compounds read low; in the data active = activity change below about -80%; inconclusive = no clear call, values can overlap the other calls
T cruzi growth-1 = T. cruzi proliferation inhibition; T. cruzi beta-gal in NIH3T3, GalScreen luminescence, 90 h; inhibition, % at 8.34 µM; 5.9% of 77,000 active; AID 624255;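 active = mean inhibition above about 93%, with at least 55% of replicates each passing it, limit read from the data, passing the limit was not always enough; inconclusive = only one of those two conditions holds; inactive = neither condition holds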
T cruzi growth-2 = blocks T. cruzi growth in NIH3T3 host cells | inhibition, % at 8.35 µM | T. cruzi beta-gal in NIH3T3, GalScreen luminescence, 90 h | 72% of 5,600 active | shares compounds with T cruzi growth-1;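 active = mean replicate inhibition above about 95% and at least 55% of replicates individually reaching it, limit read from the data; inconclusive = only one of the two criteria is met; inactive = neither criterion is met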
T cruzi growth-3 = inhibitors of T. cruzi proliferation | AID 651740 | T. cruzi beta-gal in NIH3T3, GalScreen luminescence, 90 h | shares compounds with T cruzi growth-1 | 21% of 5,600 active | inhibition, % at 2.09 µM;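 active = mean inhibition above about 95%, with at least 55% of replicates also reaching it, limit read from the data; inconclusive = meets just one of the two conditions; inactive = meets neither condition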;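 note: plate controls were neutral control median for no effect and positive control median for full effect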
3T3 cytotox = cytotoxicity in mouse NIH/3T3 fibroblasts; cytotoxicity (signal decrease), % at 8.35 µM; 14% of 5,600 active; shares compounds with T cruzi growth-1; NIH/3T3 viability, CellTiter-Glo ATP luminescence, 90 h;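 active = mean signal decrease across replicates above about 35% based on untreated-well scatter, with enough replicates individually passing, limit read from the data; inconclusive = no rule stated though some were filed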;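 note: 0% = median of neutral control wells and 100% = median of positive control wells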
3T3 cytotox 2 = kills mouse NIH/3T3 fibroblasts; shares compounds with T cruzi growth-1; NIH/3T3 viability, CellTiter-Glo ATP luminescence, 90 h; inhibition, % at 24.9 µM; 56% of 5,600 active;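 active = mean loss of cell viability signal at or above a set limit, and enough replicates individually reaching it; inconclusive = meets only the mean limit or only the replicate share; inactive = meets neither condition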;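 note: 0% = median of neutral control wells and 100% = median of positive control wells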
The depositor's hits bear a star; u = inconclusive; x = no result given; + = active, no number; ! = repeats disagree.

SMILES	C diff growth	Pf Dd2 inh	T cruzi growth-1	T cruzi growth-2	T cruzi growth-3	3T3 cytotox	3T3 cytotox 2
CN(C)C(=O)[C@@H]1[C@@H](CO)[C@@H]2Cn3c(ccc(-c4cccc(F)c4)c3=O)[C@@H]2N1C(=O)c1cnccn1	-1.5	x	57.1	x	x	x	x
C[C@H](CO)N1C[C@H](C)[C@H](CN(C)C(=O)Nc2ccc(F)cc2)Oc2ncc(C#CC(C)(C)O)cc2C1=O	-2.4	50.7	x	x	x	x	x
CC(C)CC#Cc1ccc([C@@H]2[C@@H](CO)N3CCCCN(C(=O)NC4CCCC4)C[C@@H]23)cc1	18.4	-11.4	101.7*	100.6*	63.8	19.9	107.4*
O=C(NCC[C@H]1CC[C@H](NS(=O)(=O)c2ccccc2)[C@@H](CO)O1)c1ccccc1F	5.2	17.0	10.4	x	x	x	x
COC(=O)C[C@H]1CC[C@H]2[C@H](COc3ccc(NC(=O)c4cscn4)cc3C(=O)N2C)O1	0.7	-60.9	4.2	x	x	x	x
CO[C@@H]1CN(C)C(=O)c2cc(NC(=O)C3CCCCC3)ccc2OC[C@H](C)N(Cc2nccs2)C[C@H]1C	-1.2	-28.6	-19.1	x	x	x	x
CN1C(=O)c2cc(NC(=O)c3cccc(F)c3)ccc2OC[C@@H]2O[C@@H](CC(=O)NCC3CC3)CC[C@@H]21	1.3	-33.4	x	x	x	x	x
C[C@@H]1CCCCO[C@H](CN(C)S(=O)(=O)c2ccc(Cl)cc2)[C@@H](C)CN([C@H](C)CO)C(=O)c2cc(NC(=O)Nc3ccc(F)cc3)ccc2O1	-2.8	-45.1	17.2	x	x	x	x
CC(=O)N1[C@@H]2c3ccc(-c4ccc(F)cc4)c(=O)n3C[C@@H]2[C@@H](CO)[C@@H]1C(=O)NC1CCC1	2.3	x	73.7	x	x	x	x
CC(C)NC(=O)Nc1ccc2c(c1)C(=O)N([C@H](C)CO)C[C@@H](C)[C@@H](CN(C)C(=O)NC(C)C)O2	-2.1	10.5	35.0	x	x	x	x
COc1ccc(NC(=O)Nc2ccc3c(c2)C(=O)N([C@@H](C)CO)C[C@H](C)[C@@H](CN(C)Cc2ccncc2)OCCCC[C@@H](C)O3)cc1	1.0	-44.7	72.0	x	x	x	x
COC(=O)[C@@H]1[C@@H](CO)[C@@H]2Cn3c(ccc(-c4ccccc4OC)c3=O)[C@@H]2N1CC1CCCC1	-7.9	x	+	37.7	13.3	-1.1	33.2*
COc1ccc(S(=O)(=O)N(C)C[C@@H]2Oc3ncc(C#Cc4ccc(C(F)(F)F)cc4)cc3C(=O)N([C@H](C)CO)C[C@@H]2C)cc1	-1.6	-73.5	15.9	x	x	x	x
C[C@H]1CN([C@@H](C)CO)S(=O)(=O)c2ccc(C#CC3CC3)cc2O[C@H]1CN(C)C(=O)Cc1ccncc1	1.9	-67.9	90.3	x	x	x	x
Cc1ccc(S(=O)(=O)N(C)C[C@H]2OCCCC[C@H](C)Oc3ccc(NC(=O)NC4CCCCC4)cc3C(=O)N([C@H](C)CO)C[C@@H]2C)cc1	-4.4	-66.5	112.0*	108.8*	30.0	-2.9	4.9
C[C@@H]1CN([C@@H](C)CO)S(=O)(=O)c2ccc(C#Cc3ccccn3)cc2O[C@@H]1CN(C)Cc1cccc(F)c1	-0.1	-31.3	119.2*	108.0*	u	31.3	21.0
Cc1ccccc1S(=O)(=O)N1CCCCN2[C@H](C1)[C@@H](c1ccc(-c3cccc(F)c3)cc1)[C@@H]2CO	18.6	5.4	u	110.7*	64.6	28.5	73.2*
Cc1ccc(-c2ccc3c(c2)O[C@H](CN(C)Cc2cccnc2)[C@H](C)CN([C@H](C)CO)S3(=O)=O)cc1	-5.6	-45.1	73.0	x	x	x	x
O=S(=O)(c1cccc(F)c1)N1CC[C@@H]2[C@H]1c1cc(C#Cc3ccccc3F)ccc1N[C@@H]2CO	-6.0	-9.2	u	91.7	108.2*	33.8	104.2*
C[C@@H]1CN([C@H](C)CO)C(=O)c2cc(C3=CCCC3)cnc2O[C@H]1CN(C)C(=O)C1CC1	x	11.3	-27.4	x	x	x	x
C[C@@H]1CN([C@@H](C)CO)C(=O)c2cc(C3=CCCCC3)cnc2O[C@H]1CN(C)C(=O)c1ccccc1	-2.7	6.2	26.2	x	x	x	x
O=C(C1CC1)N1CC2(C1)[C@@H](c1ccccc1)[C@@H](CO)N2Cc1ccccc1F	-1.7	-42.9	x	x	x	x	x
Cc1ccc(S(=O)(=O)Nc2ccc3c(c2)C(=O)N([C@H](C)CO)C[C@H](C)[C@H](CN(C)Cc2ccc(C(F)(F)F)cc2)O3)cc1	x	-10.2	97.1*	97.6*	61.5	12.4	102.8*
COc1ccc(-c2ccc([C@@H]3[C@H](C#N)N(C(=O)c4cccnc4)[C@H]3CO)cc2)cc1	-3.0	10.2	16.9	x	x	x	x
C[C@@H]1CN([C@H](C)CO)C(=O)c2cc(C#Cc3cccc(F)c3)cnc2O[C@@H]1CN(C)C(=O)C1CCC1	7.1	-70.7	-207.8	x	x	x	x
SMILES	C diff growth	Pf Dd2 inh	T cruzi growth-1	T cruzi growth-2	T cruzi growth-3	3T3 cytotox	3T3 cytotox 2
COc1ccc(NC(=O)N2CCCCN3[C@H](CO)[C@H](c4ccc(C#Cc5ccccc5)cc4)[C@H]3C2)cc1	49.6	-47.9	62.5	x	x	x	x
CCCC#Cc1ccc([C@@H]2[C@H](CO)N3CCCCN(CC4CC4)C[C@@H]23)cc1	4.8	-61.9	70.3	x	x	x	x
COc1ccc2c3c(n(C)c2c1)[C@H](CO)N(CC1CC1)CC31CCN(C(C)=O)CC1	x	44.3	x	x	x	x	x
COc1cc(CN2C[C@@H]3N[C@H](C2)C3c2ccc(-c3cccc(OC)c3)cc2)cc(OC)c1 (stereo not given in full)	46.5	-75.1	x	x	x	x	x
O=S(=O)(c1cccs1)N1CCCCN2[C@H](C1)[C@H](c1ccc(C3=CCCCC3)cc1)[C@@H]2CO	18.8	2.2	119.8*	108.9*	74.4	4.6	u
O=C(CC1CC1)Nc1ccc2c(c1)[C@@H]1C[C@@H](CC(=O)N3CCCCC3)O[C@H](CO)[C@@H]1O2	-0.1	18.5	110.4*	18.5	-45.2	-10.3	2.1
C[C@H]1CN([C@@H](C)CO)C(=O)Cc2cc(NC(=O)Cc3ccccc3)ccc2O[C@H]1CN(C)C(=O)NC1CCCCC1	-2.8	0.5	-28.0	x	x	x	x
COC(=O)C[C@H]1CC[C@H](NC(=O)Nc2ccc(C(F)(F)F)cc2)[C@@H](CO)O1	3.0	2.5	-46.0	x	x	x	x
C[C@@H]1CN([C@@H](C)CO)C(=O)c2cc(-c3cncnc3)cnc2O[C@H]1CN(C)C(=O)Nc1ccc2c(c1)OCO2	-4.2	49.2	97.5*	46.2	17.9	10.7	13.1
C[C@@H]1CN([C@@H](C)CO)C(=O)c2cc(NC(=O)Nc3ccccc3)ccc2O[C@@H](C)CCCCO[C@@H]1CN(C)Cc1ccccc1	x	-53.8	x	x	x	x	x
C/C=C/c1ccc2c(c1)O[C@H](CN(C)Cc1ccc(F)cc1)[C@H](C)CN([C@H](C)CO)S2(=O)=O	-2.8	-26.9	u	107.1*	63.0	14.6	104.4*
CCC(=O)Nc1ccc2c(c1)OC[C@H](C)N(C(=O)c1ccc(F)cc1)C[C@H](C)[C@@H](OC)CN(C)C2=O	-4.0	10.2	x	x	x	x	x
